DAX1 inh-1: NR0B1 (DAX1) inhibition. P51843. HEK293 Gal4-DAX1 luciferase reporter, luminescence. inhibition, % at 6.75 µM. 0.99% of 340,000 active. AID 504766;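 active = inhibition above the mean over all tested compounds plus 3 SD, cut at about 4.2% in these data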;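 note: inhibition shows as a rise in luminescence from relieved DAX1 repression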
Target sequence (P51843 207-470 limits assumed): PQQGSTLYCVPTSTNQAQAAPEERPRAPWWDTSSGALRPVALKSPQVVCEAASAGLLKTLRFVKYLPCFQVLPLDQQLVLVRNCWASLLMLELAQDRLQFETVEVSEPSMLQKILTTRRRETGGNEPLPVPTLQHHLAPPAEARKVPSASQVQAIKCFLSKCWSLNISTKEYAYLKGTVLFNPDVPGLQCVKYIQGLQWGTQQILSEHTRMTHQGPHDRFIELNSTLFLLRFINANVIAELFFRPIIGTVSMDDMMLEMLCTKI
hcDAF12 agonist: H. contortus DAF-12 activation, primary screen. HEK293 hcDAF-12 lit1-tk-luc reporter, luminescence; 0% DMSO, 100% Δ7-dafachronic acid. activation, % at 6.8 µM. 1.4% of 370,000 active. AID 652067;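 active = activation above the mean of all tested compounds plus 3 SD, cut at about 5.5% in these data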
ssDAF-12 act: activators of S. stercoralis DAF-12 nuclear receptor. HEK293 ssDAF-12/GRIP1 lit1-tk-luc reporter, luminescence; % of 3 µM dafachronic acid response. activation, % at 6.8 µM. 1% of 370,000 active. AID 652126;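 active = activation above the mean over all tested compounds plus 3 SD, cut at about 0.9% in these data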
hgDAF12 agonist: agonists of H. glycines DAF-12 nuclear receptor | HEK293 GAL4-hgDAF12 UAS-luciferase reporter, agonist luminescence; normalized to butyrate control | activation, % at 6.8 µM | 1.8% of 370,000 active | AID 687014;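 active = activation above a cutoff set at the mean of all screened compounds plus 3 SD, cut at about 10% in these data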
SMARCA2 activ: SMARCA2 function activation, primary screen | 1% of 370,000 active | MG213 cells, MMTV-luciferase reporter, dexamethasone, overnight | activation, % at 9.1 µM; in the data active = activation above about 7.8%
DAX1 inh-2: inhibitors of DAX1 repression of SF-1 activated StAR promoter; HEK293T StAR-luciferase reporter, SF-1/DAX-1 repression relief; inhibition, % at 6.8 µM; 1.1% of 370,000 active; AID 652010;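 active = inhibition above the mean over all tested compounds plus 3 SD, cut at about 3.6% in these data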;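 note: higher inhibition means more luminescence from relief of DAX-1 repression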
SMARCA2 conf: confirmation of SMARCA2 (BRM) function activators; shares compounds with SMARCA2 activ; MG213 cells, MMTV-luciferase with dexamethasone, luminescence, overnight; MG213 cells expressing E1A, Rb sequestered; DMSO wells 0%, reference activator 100%; activation, % at 9.1 µM; 30% of 3,500 active;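 active = activation above its plate's cutoff, the mean activation of tested wells plus 3 SD, cut at about 7.9% in these data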
GAL4-VP16 Luc: GAL4-VP16 reporter activation counter-screen; activation, % at 9.1 µM; HEK293 GAL4-VP16 pG5luc reporter, luciferase luminescence; scaled: DMSO wells 0%, SAHA wells 100%; 41% of 3,500 active; shares compounds with SMARCA2 activ;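 active = activation above the solvent-only control well mean plus 3 SD, averaged across control plates, cut at about 5.2% in these data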
Of the large screens only hits and unclear results are named; the others gave an inactive call (follow-up assays come after a bar, where shown). A selection: hits, their analogues and other compounds. The true share with any hit is near 4.8%.

COc1ccccc1C(=O)Nc1ccc2nc3n(c(=O)c2c1)CCCC3	none
CN(C)S(=O)(=O)c1cccc(NC(=O)c2ccccc2SCC(=O)N2CCCC2)c1	none
O=C1c2cccc(NCCCNCCO)c2C(=O)c2cccc(NCCCNCCO)c21	ssDAF-12 act 1.0, SMARCA2 activ 28 | SMARCA2 conf inactive | GAL4-VP16 Luc inactive
N/C(=N\OCc1ccc([N+](=O)[O-])cc1)c1ccncc1	none
CCOc1ccc(NS(=O)(=O)c2ccc(NS(C)(=O)=O)cc2)cc1	none
O=C(Nc1nc(-c2cc3ccccc3oc2=O)cs1)c1ccco1	SMARCA2 activ 17 | SMARCA2 conf inactive | GAL4-VP16 Luc inactive
COc1ccc(NC(=O)c2ccc(-c3ccc(C(C)=O)cc3)o2)cn1	SMARCA2 activ 12 | SMARCA2 conf inactive | GAL4-VP16 Luc inactive
S=C1c2ccccc2CN1c1ccccc1	hcDAF12 agonist 6.0, SMARCA2 activ 10.2 | SMARCA2 conf inactive | GAL4-VP16 Luc inactive
CC(Sc1nnc(NC2CCCCC2)s1)C(=O)Nc1ccc2c(c1)C(=O)c1ccccc1C2=O (centres undefined)	SMARCA2 activ 10.0 | SMARCA2 conf inactive | GAL4-VP16 Luc 12.0
CCCCCc1ccc(NC(=O)O[C@@H]2CC[C@@]34CCCN3C(=O)CCC[C@H]4C2)cc1	none (no result: DAX1 inh-1, SMARCA2 activ, DAX1 inh-2)
O=C(Nc1ccc(OC(F)(F)F)cc1)c1cnccn1	DAX1 inh-1 6.4, SMARCA2 activ 8.1 | SMARCA2 conf 9.4 | GAL4-VP16 Luc 11.1
COc1cccc(CC2(CO)CCCN(Cc3c(C)cc(C)cc3-n3cccn3)C2)c1 (centres undefined)	none
CCN1CCCC1CNC(=O)C(=O)Nc1ccccc1 (centres undefined)	SMARCA2 activ 11 | SMARCA2 conf inactive | GAL4-VP16 Luc 6.1
CCCNC(=O)c1csc(Nc2cccc3ccccc23)n1	none
COc1ccc(C(=O)NCCN2CCC(n3c(=O)[nH]c4ccccc43)CC2)cc1F	none (no result: DAX1 inh-1)
O=C(COc1ccccc1)NCC1(N2CCCCC2)CCCCC1	SMARCA2 activ 9.6 | SMARCA2 conf inactive | GAL4-VP16 Luc inactive
Cc1csc(NC(=O)c2ccccc2O)n1	none
CC1=CC(=O)c2ccccc2C1=O	none
COCC(=O)N(C)C[C@H]1N[C@@](C)(C(=O)OC)[C@H]2C(=O)N(Cc3ccccc3)C(=O)[C@@H]12	none
Cc1nn(C)cc1CNC(=O)Nc1ccc(Cl)c(Cl)c1	SMARCA2 activ 8.0 | SMARCA2 conf inactive | GAL4-VP16 Luc 6.9
Fc1cccc(-c2cc3nc4c(c(N5CCOCC5)n3n2)CCCC4)c1	SMARCA2 activ 9.4 | SMARCA2 conf inactive | GAL4-VP16 Luc inactive
Cc1nn(C)c(C(=O)N2CCc3ccccc32)c1Br	none
CCOC(=O)C1CCN(C(=O)CCS(=O)(=O)c2ccc3c(c2)CCN3C(=O)CC)CC1	none
CCCc1ncc(C[n+]2ccccc2C)c(N)n1	SMARCA2 activ 9.1 | SMARCA2 conf inactive | GAL4-VP16 Luc inactive
COc1cccc(C(=O)N/N=C/C(Br)=C/c2ccccc2)c1	SMARCA2 activ 12.4 | SMARCA2 conf inactive | GAL4-VP16 Luc inactive
COC(=O)C1CCN(c2cnccn2)CC1	none
CC(=O)N1c2ccccc2N2C(c3c(C)c(C)cc(C)c3C)=NON12	none
CCOc1ccc(N2C(=O)CC(N3CCN(c4ccc([N+](=O)[O-])cc4)CC3)C2=O)cc1 (centres undefined)	none
COc1ccccc1NS(=O)(=O)c1ccc2oc(N)nc2c1	SMARCA2 activ 11 | SMARCA2 conf inactive | GAL4-VP16 Luc inactive
Cc1cc(NC(=O)c2ccco2)ncc1NC(=O)Cc1ccccc1	SMARCA2 activ 10.8 | SMARCA2 conf 12.3 | GAL4-VP16 Luc inactive
S=C(NC1CCCC1)N1CCOCC1	SMARCA2 activ 8.2 | SMARCA2 conf inactive | GAL4-VP16 Luc inactive
COc1ccc(NC(=O)Nc2ccc([N+](=O)[O-])cc2)cn1	none
Nc1nc(SCC(=O)N2CCCc3ccccc32)[nH]c(=O)c1-c1ccccc1	SMARCA2 activ 10.6 | SMARCA2 conf inactive | GAL4-VP16 Luc inactive
COc1ccc(-c2cc(C)no2)cc1S(=O)(=O)NCC(C)c1ccccc1 (centres undefined)	none

High-throughput results from PubChem BioAssay.
